{"source": "PubChem BioAssay (EPA / NIEHS)", "note": "Inconclusive results are not listed. The source made the active and inactive calls. How the source made its calls: active means hit-call score of the fitted dose curve at least 0.9, where 1 is the maximum; inconclusive means response in the unintended direction; inactive means score below 0.9.", "data": [{"experiment": "TOX21_p53_BLA_p2_viability: Viability Assessment in the Tox21 HCT-116 p53 Agonism Beta-lactamase Assay, Phase 2 (AID 2283591);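 further: compound exposure lasted 16 h at 37 °C; actives lower the ATP signal meaning cytotoxicity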", "method_in_brief": "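Cytotoxicity readout: CellTiter-Glo ATP luminescence, 30 min at room temperature, after the beta-lactamase read. Cells were HCT116 exposed 16 h at 37C to compounds pin-transferred at 217-fold dilution from DMSO stocks.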", "values": [{"compound": "CCCCN1C=CN(C)C1", "outcome": "inactive"}, {"compound": "O=C(O)c1c(Cl)cccc1Cl", "outcome": "inactive"}, {"compound": "CC[N+](CC)(CC)CCOc1cccc(OCC[N+](CC)(CC)CC)c1OCC[N+](CC)(CC)CC", "outcome": "inactive"}, {"compound": "CCOC(=O)[C@H](CCc1ccccc1)N[C@@H](C)C(=O)N1C(=O)N(C)C[C@H]1C(=O)O", "outcome": "inactive"}, {"compound": "Nc1ncnc2c1ncn2[C@H]1CC[C@@H](CO)O1", "outcome": "inactive"}, {"compound": "Cc1nc2n(c(=O)c1CCN1CCC(c3noc4cc(F)ccc34)CC1)CCC[C@H]2O", "outcome": "inactive"}, {"compound": "C1COC1", "outcome": "inactive"}, {"compound": "CC[C@@]1(O)C[C@@H]2CN(CCc3c([nH]c4ccccc34)[C@@](C(=O)OC)(c3cc4c(cc3OC)N(C)[C@H]3[C@@](O)(C(=O)OC)[C@H](OC(C)=O)[C@]5(CC)C=CCN6CC[C@]43[C@@H]65)C2)C1", "outcome": "inactive"}, {"compound": "O=c1[nH]c2ccc(Cl)cc2o1", "outcome": "inactive"}, {"compound": "O=c1[nH]c(=O)n([C@H]2C[C@H](O)[C@@H](CO)O2)cc1Br", "outcome": "inactive"}, {"compound": "Cn1c(=O)c2c(ncn2CC(O)CO)n(C)c1=O", "note": "(centres undefined)", "outcome": "inactive"}, {"compound": "Nc1nc(/C(=C/CC(=O)O)C(=O)N[C@@H]2C(=O)N3C(C(=O)O)=CCS[C@H]23)cs1", "outcome": "inactive"}, {"compound": "C[N+](C)(C)CC[N+]1(C)Cc2c(Cl)c(Cl)c(Cl)c(Cl)c2C1", "outcome": "inactive"}, {"compound": "Cc1cc(C(=O)O)ccc1[N+](=O)[O-]", "outcome": "inactive"}, {"compound": "O.O=C([O-])CC([S-])C(=O)[O-].[Au+].[Na+].[Na+]", "note": "(centres undefined)", "outcome": "inactive"}, {"compound": "O=C1c2ccccc2-c2ccccc21", "outcome": "inactive"}, {"compound": "CC(C)Cc1nccs1", "outcome": "inactive"}, {"compound": "BrCCCCCBr", "outcome": "inactive"}, {"compound": "O=[N+]([O-])c1ccccc1CCO", "outcome": "inactive"}]}]}
